We go through 38 compounds from PubChem BioAssay (NCI).

About 83,000 compounds went through this panel and 20% of them were active in at least one assay; those are over-represented in the sample as a whole.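 Percent growth is the endpoint: 0 to 100 indicates growth inhibition (40 means 60% inhibition), 0 means no net growth, and negative values indicate cell death.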 Values without a mark were called inactive. Active and inactive are the calls of the source. How the source made its calls: active means growth percent below 10; inactive means the rest.

The assay concerns PC-3 prostate. Briefly: NCI-60 one-dose screen, 48 h (100 = growth as untreated, 0 = no growth, -100 = all killed). Particulars: 10 µM unless noted.
Consider `CCN(CC)CCCCCCNc1cc(OC)cc2cccnc12`, for which the growth was 82.8%. In the case of `COc1ccccc1Nc1cc(O)c2c(=O)cc(-c3ccccc3)oc2c1`, the growth was 54.5%. `COc1ccc(C(O)c2cc3c(N)c(C(=O)Nc4ccc(Cl)cc4)sc3nc2C)cc1` (stereo not drawn): the growth was 21.4%. `COc1cc(NCC(O)CN(CC(C)C)CC(C)C)c2nc(C)ccc2c1` (stereo not drawn): the growth was 75.3%. As to `CCCCCCCCCCN=C(N)N=C(N)N`, the growth is 22.1%. As to `COc1ccc(C(O)c2cc3c(N)c(C(=O)Nc4cccc(Br)c4C)sc3nc2C)cc1` (stereo not drawn), the growth is 26.9%. The value for `CCCCCCCCCCCCCCCCCCOc1ccccc1N` was 21.3%; that for `CC(=O)O[C@H]1CC[C@@]2(C)[C@@H](CC[C@@H]3[C@@H]2CC[C@@]2(C)[C@H]3CC[C@]2(O)C(C)=O)C1` was 95.7%. For the compound `CCC1(CC)NC(=O)c2c(c3ccc(Cl)c(Cl)c3n2C)C1C#N` (stereo not drawn), the growth is 90.5%. The value for `COc1ccc(C2CC(c3cccc(Nc4ccncc4)c3)=NN2c2cc(Cl)cc(Cl)c2)cc1` (stereo not drawn) was 33.8%; that for `CC(=O)Nc1ccc(S(=O)(=O)NC2CCCCC2)cc1` was 94.6%; that for `Clc1ccc(N2N=C(c3cccc(Nc4ccncc4)c3)CC2c2ccccc2)cc1` (stereo not drawn) was 84.9%.

As to `CN1C2CCC1CN(c1cnc(C(=O)Nc3cc(F)cc4cccnc34)cn1)C2`, the growth is 15.2%. The value for `C=Cc1cc[n+](CCCCCCCCCCCC)cc1` was 110%; that for `CCCCCCCCCCCCCCCC(=O)OC[C@@]1(O)C[C@@]23CC[C@@H]4C(C)(C)[C@H](O)CC[C@@]4(C)[C@@H]2CC[C@H]1C3` was 100%.

Regarding `O=C(CN1CCOCC1)Nc1ccc2ncnc(Nc3ccc(OCc4cccc(F)c4)c(Cl)c3)c2c1`, the growth is 51.9%. For `Clc1cc(Cl)cc(N2N=C(c3cccc(Nc4ccncc4)c3)CC2c2ccccc2)c1` (stereo not drawn), the growth is 49.4%. Take `C[C@]12CCc3nc(Nc4cccc(O)c4)sc3C1=CC[C@@H]1[C@@H]2CC[C@]2(C)/C(=N\NC(N)=S)CC[C@@H]12`: the growth is 20.1%. Turning to `Cc1c2c(cc[n+]1Cc1ccccc1)c1ccc(OCc3ccccc3)cc1n2Cc1ccccc1`, the growth was -44.8% (active). `O=C(O)CNC(=O)CN1C(=O)c2ccccc2C1=O`: the growth is 84.1%. Turning to `O=C(Nc1nc2ccc(C(=O)N3CCN(c4ccc(Cl)c(Cl)c4)CC3)cc2s1)c1ccc(NCCc2ccccc2)c([N+](=O)[O-])c1`, the growth was 92.4%. With `COc1ccccc1-c1c(-c2ccc(Cl)cc2)c2cc3c(cc2[nH]c1=O)OCCO3`, the growth is 41.5%. Consider `O=S(=O)(NCCNc1nccc(-c2c(-c3ccc(F)c(O)c3)nc3occn23)n1)c1ccccc1`, for which the growth was 55.8%. The value for `Clc1cc(Cl)cc(N2N=C(c3cccc(Nc4ccncc4)c3)CC2c2ccc(Br)cc2)c1` (stereo not drawn) was 33.3%; that for `Cn1c(COC(=O)NCCn2ccnc2)nc2c(N3CCOCC3)nc(-c3ccccc3)nc21` was -74.7% (active).

Turning to `Cc1c2c(cc[n+]1Cc1ccc(F)cc1)c1ccc(OCc3cccc(F)c3)cc1n2Cc1cccc(F)c1`, the growth was -44.4% (active). The value for `CCCOc1nc(SCCC)nc2c1cnn2-c1ccccc1` was 102%; that for `Cc1ccc(/C=C/C(=O)c2ccc(N)cc2)c(C)c1` was 91.6%; that for `Cc1cc(C)c(C=O)c(C)c1` was 79.9%. As to `COc1ccc(-c2c(-c3ccccc3)noc2N)cc1OC`, the growth was 98.8%. As for `O=C1c2cccnc2C(=O)c2nc3cc(N4CCN(C5CC5)CC4)ccc3nc21`, the growth was 11.6%. With `c1ccc(N2N=C(c3cccc(Nc4ccncc4)c3)CC2c2ccc3c(c2)OCO3)cc1` (stereo not drawn), the growth is 14.3%. The value for `COc1cc(NCC(C)(O)CN(CC(C)C)CC(C)C)c2nc(C)ccc2c1` (stereo not drawn) was 64.5%; that for `C[C@@H]1CN(Cc2ccc(/C=C/c3n[nH]c4ccc5nc(-c6cn[nH]c6C(F)(F)F)c6c(c5c34)CCCC6)cc2)C[C@H](C)O1` was 22.7%. Then `CC1(C)CCCN1CCCN1c2ccccc2Sc2ccc(Cl)cc21`, with 52.6%; and `CC1CCN(C(=O)OCc2nc3nc(Cl)nc(N4CCOCC4)c3[nH]2)CC1`, with -59.2% (active); and `CC1(C)CN(c2cnc(C(=O)Nc3cc(F)cc4cccnc34)cn2)CCN1`, with 44.8%.

For `Cn1c(COC(=O)NCCN2CCOCC2)nc2c(N3CCOCC3)nc(-c3ccccc3)nc21`, the growth is -71.2% (active).
